Experimental data reported in PubChem BioAssay (NCATS).
Results filed as inconclusive are left out. Calls of active or inactive are those of the source. The call rests on the fitted dose curve; in most records, active means well fitted cell-killing curve with a large enough effect; inconclusive means small, poorly fitted or top-dose-only effect, or effect the other way; inactive means no such curve, though single readings can be large or run the other way.

Legend:
[1] = Quantitative High-Throughput drug screen in 47 multiple myeloma cell lines against the NCATS MIPE library collection: MM1S_ATCC cell viability assay (AID 1918980); further: nearly all actives have a fitted effect of over 45% in size
In short: (§1)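 Myeloma cells (500/well) treated with MIPE 4.0 compounds for 48 h at 37 °C, 5% CO2. Viability read as ATP via CellTiter-Glo luminescence after 5 min at RT; DMSO-only wells = 100%, media-only = 0% viability.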

[2] = Quantitative High-Throughput drug screen in 47 multiple myeloma cell lines against the NCATS MIPE library collection: MM1R_ATCC cell viability assay (AID 1918981); further: nearly all actives have a fitted effect of over 35% in size
In short: as §1

[3] = Quantitative High-Throughput drug screen in 47 multiple myeloma cell lines against the NCATS MIPE library collection: LP1_DSMZ cell viability assay (AID 1918982); further: nearly all actives have a fitted effect of over 35% in size
In short: as §1

[4] = Quantitative High-Throughput drug screen in 47 multiple myeloma cell lines against the NCATS MIPE library collection: KMS28PE_JCRB cell viability assay (AID 1918983); further: nearly all actives have a fitted effect of over 35% in size
In short: as §1

[5] = Quantitative High-Throughput drug screen in 47 multiple myeloma cell lines against the NCATS MIPE library collection: OCIMY5_PLB cell viability assay (AID 1918988); further: nearly all actives have a fitted effect of over 65% in size
In short: as §1

[6] = Quantitative High-Throughput drug screen in 47 multiple myeloma cell lines against the NCATS MIPE library collection: OPM1_PLB cell viability assay (AID 1918989); further: nearly all actives have a fitted effect of over 40% in size
In short: as §1

[7] = Quantitative High-Throughput drug screen in 47 multiple myeloma cell lines against the NCATS MIPE library collection: XG6_PLB cell viability assay (AID 1919865); further: nearly all actives have a fitted effect of over 40% in size
In short: as §1

[8] = Quantitative High-Throughput drug screen in 47 multiple myeloma cell lines against the NCATS MIPE library collection: XG1_PLB cell viability assay (AID 1919866); further: nearly all actives have a fitted effect of over 35% in size
In short: as §1

[9] = Quantitative High-Throughput drug screen in 47 multiple myeloma cell lines against the NCATS MIPE library collection: VP6_DJ cell viability assay (AID 1919867); further: nearly all actives have a fitted effect of over 40% in size
In short: as §1

[10] = Quantitative High-Throughput drug screen in 47 multiple myeloma cell lines against the NCATS MIPE library collection: PE2_PLB cell viability assay (AID 1919869); further: nearly all actives have a fitted effect of over 35% in size
In short: as §1

[11] = Quantitative High-Throughput drug screen in 47 multiple myeloma cell lines against the NCATS MIPE library collection: PCM6_Riken cell viability assay (AID 1919870); further: nearly all actives have a fitted effect of over 30% in size
In short: as §1

[12] = Quantitative High-Throughput drug screen in 47 multiple myeloma cell lines against the NCATS MIPE library collection: RPMI8226_ATCC cell viability assay (AID 1919871); further: nearly all actives have a fitted effect of over 30% in size
In short: as §1

[13] = Quantitative High-Throughput drug screen in 47 multiple myeloma cell lines against the NCATS MIPE library collection: OPM2_DSMZ cell viability assay (AID 1919872); further: nearly all actives have a fitted effect of over 30% in size
In short: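 CellTiter-Glo luminescence (ATP) after 48 h compound exposure, 37C/5% CO2; 500 cells/well; MIPE 4.0 approved/investigational drugs pinned in; DMSO = 100%, media only = 0% viability.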

[14] = Quantitative High-Throughput drug screen in 47 multiple myeloma cell lines against the NCATS MIPE library collection: L363_DSMZ cell viability assay (AID 1918984); further: nearly all actives have a fitted effect of over 40% in size
In short: as §1

[15] = Quantitative High-Throughput drug screen in 47 multiple myeloma cell lines against the NCATS MIPE library collection: KMS34_JCRB cell viability assay (AID 1918985); further: nearly all actives have a fitted effect of over 40% in size
In short: as §1

[16] = Quantitative High-Throughput drug screen in 47 multiple myeloma cell lines against the NCATS MIPE library collection: SKMM1_PLB cell viability assay (AID 1919863); details: SKMM1 myeloma viability, CellTiter-Glo ATP, 48 h; viability: active compounds read low; further: nearly all actives have a fitted effect of over 35% in size
In short: as §1

[17] = Quantitative High-Throughput drug screen in 47 multiple myeloma cell lines against the NCATS MIPE library collection: U266_ATCC cell viability assay (AID 1919864); further: nearly all actives have a fitted effect of over 35% in size
In short: as §1

[18] = Quantitative High-Throughput drug screen in 47 multiple myeloma cell lines against the NCATS MIPE library collection: UTMC2_PLB cell viability assay (AID 1919868); details: CellTiter-Glo ATP luminescence, 48 h; viability (% of DMSO control): at 45.8 µM (top of the series); further: nearly all actives have a fitted effect of over 55% in size
In short: as §1

[19] = Quantitative High-Throughput drug screen in 47 multiple myeloma cell lines against the NCATS MIPE library collection: OCIMY7_PLB cell viability assay (AID 1918987); details: OCI-MY7 myeloma viability, CellTiter-Glo ATP, 48 h; viability (% of DMSO): at 45.8 µM (top of the series); further: nearly all actives have a fitted effect of over 65% in size
In short: as §1
Potency means the concentration at half of the fitted maximal effect.

Structure (SMILES) | Potency [1] | Potency [2] | Potency [3] | Potency [4] | Potency [5] | Potency [6] | Potency [7] | Potency [8] | Potency [9] | Potency [10] | Potency [11] | Potency [12] | Potency [13] | Potency [14] | Potency [15] | Potency [16] | Potency [17] | Potency [18] | Potency [19]
C[C@H]1C[C@H]2[C@@H]3CCC4=CC(=O)C=C[C@]4(C)[C@@H]3C(=O)C[C@]2(C)[C@@]1(O)C(=O)CO | inactive | inactive | inactive | inactive | inactive | inactive | inactive | inactive | 6620 nM (active) | inactive | inactive | inactive | inactive |  |  |  |  |  | 
COc1cc([C@@H]2c3cc4c(cc3[C@@H](O[C@@H]3O[C@@H]5CO[C@@H](c6cccs6)O[C@@H]5[C@H](O)[C@@H]3O)[C@H]3COC(=O)[C@H]23)OCO4)cc(OC)c1O | 59 nM (active) | 74.3 nM (active) |  |  | 1660 nM (active) | 1180 nM (active) | 46.9 nM (active) | 526 nM (active) | 469 nM (active) | 166 nM (active) | 662 nM (active) |  | 4180 nM (active) | 833 nM (active) | 1870 nM (active) | 5260 nM (active) | 14800 nM (active) | 52.6 nM (active) | 
C=C1C(=CC=C2CCC[C@]3(C)[C@@H]([C@H](C)CCCC(C)(C)O)CC[C@@H]23)C[C@@H](O)C[C@@H]1O | 1480 nM (active) | 18700 nM (active) | 20900 nM (active) | 33200 nM (active) | 3320 nM (active) | 5260 nM (active) | 3720 nM (active) | 5260 nM (active) | 5260 nM (active) | 13200 nM (active) | 7430 nM (active) |  |  |  |  |  | 4180 nM (active) | 5260 nM (active) | 6620 nM (active)
O=C1NC(=O)C(=Cc2ccc3nccc(-c4ccncc4)c3c2)S1 | 118 nM (active) | 105 nM (active) |  | 372 nM (active) | 526 nM (active) | 74.3 nM (active) | 83.3 nM (active) | 33.2 nM (active) | 132 nM (active) | 46.9 nM (active) | 166 nM (active) | 235 nM (active) |  | 46.9 nM (active) | 296 nM (active) | 590 nM (active) | 418 nM (active) | 37.2 nM (active) | 66.2 nM (active)
O=C(Nc1ccc(Oc2ccnc3[nH]ccc23)c(F)c1)c1cccn(-c2ccc(F)cc2)c1=O | inactive | 10500 nM (active) | inactive |  |  | inactive | 26400 nM (active) | 26400 nM (active) | 20900 nM (active) | inactive | 23500 nM (active) |  | inactive |  |  | 18700 nM (active) | inactive | inactive | 
CC(C)(C)c1nc2c3cc[nH]c(=O)c3c3cc(F)ccc3c2[nH]1 | 14800 nM (active) | 2640 nM (active) |  | 6620 nM (active) | 1870 nM (active) | 743 nM (active) | 1320 nM (active) | 743 nM (active) |  |  | 743 nM (active) | 2960 nM (active) | 1660 nM (active) |  | 1660 nM (active) |  | 1870 nM (active) | 187 nM (active) | 332 nM (active)
O=S(=O)(O)CCSSCCS(=O)(=O)O | 18700 nM (active) | inactive | inactive |  | inactive | inactive | inactive |  |  |  | inactive |  | inactive |  |  |  |  | inactive | 
Cc1cnc(NC(=O)Nc2cc(Br)c(C)cc2OC[C@@H]2CNCCO2)cn1 | 662 nM (active) | 743 nM (active) |  | 13200 nM (active) | 1480 nM (active) | 526 nM (active) | 743 nM (active) | 1660 nM (active) | 4690 nM (active) |  | 10500 nM (active) |  |  |  | 3320 nM (active) |  |  | 1480 nM (active) | 
Cc1cnc(Nc2ccc(CN3CCOCC3)cc2)nc1Nc1cccc(S(=O)(=O)NC(C)(C)C)c1 |  | 4690 nM (active) | 5900 nM (active) | 9350 nM (active) | 1870 nM (active) | 935 nM (active) | 1180 nM (active) | 935 nM (active) |  |  | 5260 nM (active) |  | 4690 nM (active) |  | 2350 nM (active) | 5260 nM (active) | 7430 nM (active) | 743 nM (active) | 526 nM (active)
Cc1cnc(Nc2ccc(N3CCN(C)CC3)cc2)nc1Nc1cccc(S(=O)(=O)NC(C)(C)C)c1 |  | 5260 nM (active) | 5260 nM (active) | 7430 nM (active) | 1480 nM (active) | 935 nM (active) | 662 nM (active) | 469 nM (active) |  | 1320 nM (active) | 3720 nM (active) |  | 6620 nM (active) | 3720 nM (active) | 2350 nM (active) | 3320 nM (active) | 11800 nM (active) | 2350 nM (active) | 935 nM (active)
CC(C)N(CC[C@H](c1ccccc1)c1cc(CO)ccc1O)C(C)C |  | inactive | inactive | inactive |  |  | inactive | inactive | inactive | inactive | inactive | inactive | inactive | inactive | inactive |  |  |  | 
CC(=O)N[C@H]1[C@@H]([C@H](O)[C@H](O)CO)OC(C(=O)O)=C[C@@H]1N=C(N)N |  | inactive | inactive | inactive |  | inactive | inactive | inactive | inactive | inactive | inactive | inactive |  | inactive | inactive |  |  |  | 
COc1ccc(Nc2cc(-c3cnc(N)nc3)nc(N3CCOCC3)n2)cn1 | 4690 nM (active) |  |  | 833 nM (active) | 11800 nM (active) | 3720 nM (active) | 3720 nM (active) | 2350 nM (active) | 5260 nM (active) | 3320 nM (active) |  |  | 7430 nM (active) | 526 nM (active) | 2960 nM (active) | 235 nM (active) | 11800 nM (active) |  | 1050 nM (active)
C=CC(=O)Nc1ccc2ncnc(Nc3ccc(OCc4cccc(F)c4)c(Cl)c3)c2c1 | 1660 nM (active) |  | 5900 nM (active) | 2640 nM (active) | 52.6 nM (active) | 209 nM (active) | 14.8 nM (active) | 66.2 nM (active) | 264 nM (active) | 590 nM (active) | 1660 nM (active) | 9350 nM (active) |  | 29.6 nM (active) | 332 nM (active) |  |  | 743 nM (active) | 105 nM (active)
